In PubChem BioAssay (NCATS) one finds Potency data, which are given here for 40 compounds.

Results filed as inconclusive are left out. Entries that show only a call come without a potency. Active and inactive are the calls of the source. Calls come from the whole dose curve; as a rule, active = well fitted inhibition curve with a large enough effect; inconclusive = small, poorly fitted or top-dose-only effect; inactive = flat fitted curve, though single readings scatter. Starred links: 1 amine or outer side, 2 acyl side, 3 side chain; linkers in the order of their positions; H or OH if unused. Positions of bridges follow the written chain, without caps; N, C: chain ends. Non-standard residues stand in square brackets, D forms with d. Residues, ends and D or L forms follow the SMILES beside them. Chains are numbered I, II in the order given. Actinocin(9to1) = Cc1c2oc3c(C)ccc(C(=O)[*:1])c3nc-2c(C(=O)[*:2])c(N)c1=O; NMeV = CN[CH](C(=O)O)C(C)C; Sar = CNCC(=O)O

Sequence of Calcium and integrin-binding protein 1 (Homo sapiens) (Q99828 whole entry, looked up): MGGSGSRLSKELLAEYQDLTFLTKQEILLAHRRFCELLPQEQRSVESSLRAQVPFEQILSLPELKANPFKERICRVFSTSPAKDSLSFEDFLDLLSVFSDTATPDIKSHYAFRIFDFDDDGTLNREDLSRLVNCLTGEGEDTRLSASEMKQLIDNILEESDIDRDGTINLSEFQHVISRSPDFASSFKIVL

The target of this assay is Calcium and integrin-binding protein 1 (Homo sapiens) (UniProt Q99828). Briefly: Primary qHTS for Identification of Calcium Integrin Binding Protein 1 (CIB1) Competitor (AID 1508620).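 Note: GST tagged CIB1 binding a fluorescein labelled alphaIIb integrin peptide tracer; top concentration of the series differs between compounds.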 Particulars: CIB1-GST / FITC-alphaIIb peptide fluorescence polarization; series mostly up to 57.7 µM. The source says:
Assay Provider: Ulhas P. Naik, PhD Sidney Kimmel Medical College Thomas Jefferson University, Philadelphia, PA Primary function of platelets is to maintain hemostasis. At the site of vascular injury, platelets adhere to adhesive proteins such as collagen and von Willebrand factor. Adherent platelets are activated and generate soluble platelet agonists such as thrombin, ADP and thromboxane A2. Following exposure of circulating platelets to these agonists, results in platelet shape change, granule secretion and activation of platelet integrin alphaIIb-beta3. Ligand binding to activated integrin alphaIIb-beta3 triggers outside-in signaling, leading to platelet aggregation, stabilization of platelet plug, and clot retraction. Upon atherosclerotic plaque rupture also causes platelet plug formation, which underlies a number of cardiovascular diseases such as myocardial infraction and stroke. A number of anti-platelet drugs such as aspirin, clopidogrel, prasugrel, vorapaxar, and eptifibatide are currently available to prevent the thrombotic complications. However, these anti-platelet agents have several limitations including inherent variability in individual responses, developing resistance, and serious bleeding side effects. For these reasons they are not suitable for long-term protection. Based on the experiences with current anti-platelet drugs, it appears that the most useful therapeutic approach is to intersect the secondary responses such as integrin outside-in signaling or recruitment of platelets by TxA2 and secreted ADP. Compounds, which can largely preserve the primary hemostatic function of platelets but inhibit secondary response will be most desired therapeutic agents for treatment of cardiovascular disease. CIB1 is a calcium integrin binding protein, which specifically interact with the alphaIIb subunit of integrin alphaIIb-beta3. Binding of CIB1 to alphaIIb regulates the outside-in signaling in platelets, which is needed for thrombus stabilization and thrombus growth. […] Therefore, we propose that discovery of a small molecule that can prevent the association of CIB1 and alphaIIb-beta3 will be a potential anti-platelet agent that can block the thrombus formation without undue effect on hemostasis. Reference: [1] Naik MU, Nigam A, Manrai P, et al. CIB1 deficiency results in impaired thrombosis: the potential role of CIB1 in outside-in signaling through integrin alpha IIb beta 3. J Thromb Haemost.
PROTOCOL TABLES SEQUENCE No. (1, 2, 3, etc.); […] (e.g., Cells, Incubation, Reagent, etc.); VALUE and DESCRIPTION. 1; Reagent; 3 uL; Protein or buffer (4/3x) 2; Compound; 46 nL; Control inhibitor / compound library 3; Time; 15 min; Room temperature incubation 4; Reagent; 1 uL; Fluorescent labeled peptide (4x) 5; Time; 1000 rpm; Centrifuge 6; Time; 15 min; Room temperature incubation 7; Detection; Ex 480/ Em 540; ViewLux Fluorescence Read NOTES (numbers refer to sequence above) 1; Protein Mixture: C1B1-GST (final concentrations of 1 uM). […] 3; Room temperature incubation. 4; Fluorescent Labeled Peptide: FITC-aIIb (final concentration of 100 nM). Sequence of alphaIIb peptide: Acetyl-[…]-FITC (purity is 95.83%). 5; Centrifuge 1000 rpm (164 g) for 15 seconds. 6; Room temperature incubation. 7; ViewLux Fluorescent Polization Read: excitation = 480(20) / emission = 540(25) S and P; FITC Dichroic mirror.
Background: In qHTS, concentration-response curves come from the screen itself.
With `C[C@@]12C(=O)OC(=O)[C@@]1(C)C1CCC2O1`, the Potency result was “inactive”.

Regarding `C#Cc1cccc(Nc2ncnc3cc(OCCOC)c(OCCO)cc23)c1`, the Potency entry is “inactive”.

On to `COc1ccc([C@@H]2CNC(=O)C2)cc1OC1CCCC1`, for which the Potency result was “inactive”.

As for `CN(C)c1ccc(C(=O)NCCCCCCC(=O)NO)cc1`, the Potency result was “inactive”.

As to `CC(C)(O)Cn1c(NC(=O)c2ccc(-c3cn[nH]c3)s2)nc2cc(CN3CCOCC3)ccc21`, the Potency result is “inactive”.

For `OCCN1C[C@H](O)[C@@H](O)[C@H](O)[C@@H]1CO`, the Potency result was “inactive”.

Take `COc1ccc(Nc2cc(-c3cnc(N)nc3)nc(N3CCOCC3)n2)cn1`: the Potency result is “inactive”.

As for `CCOC(=O)[C@H](CCc1ccccc1)N[C@@H](C)C(=O)N1[C@@H](C(=O)O)C[C@H]2CCC[C@@H]21`, the Potency result was “inactive”.

Consider `Cc1c2oc3c(C)ccc(C(=O)NC4C(=O)NC(C(C)C)C(=O)N5CCCC5C(=O)N(C)CC(=O)N(C)C(C(C)C)C(=O)OC4C)c3nc-2c(C(=O)NC2C(=O)NC(C(C)C)C(=O)N3CCCC3C(=O)N(C)CC(=O)N(C)C(C(C)C)C(=O)OC2C)c(N)c1=O` (stereo not given) (I: TVP[Sar][NMeV] / II: TVP[Sar][NMeV]; ester I:1-I:C, II:1-II:C; linker I:N-II:N via Actinocin(9to1); configuration not given here), for which the Potency result is “inactive”.

For the compound `NC1=N[C@H]2[C@H](CS[C@H]2CCCCC(=O)O)N1`, the Potency result was “inactive”.

On to `O=c1ccn([C@@H]2O[C@H](CO)[C@H](O)[C@@H]2F)c(=O)[nH]1`, for which the Potency entry was “inactive”.

For the compound `CNC(=O)Nc1ccc(-c2nc(N3CC4CCC(C3)O4)c3cnn(C4CCC5(CC4)OCCO5)c3n2)cc1`, the Potency result is “inactive”.

`COc1ccc(S(=O)(=O)Nc2cc(-c3c(O)ccc4ccccc34)c(O)c3ccccc23)cc1`: the Potency entry was “inactive”.

With `FC(F)(F)c1ccc(Nc2nc3ccc(Oc4ccnc(-c5ncc(C(F)(F)F)[nH]5)c4)cc3[nH]2)cc1`, the Potency result is “inactive”.

As to `N#CC(=C(O)c1ccc(Cl)cc1Cl)c1nc2cc(Cl)ccc2c(=O)[nH]1`, the Potency entry is “inactive”.

Turning to `c1cc(CN2CCCNCCNCCCNCC2)ccc1CN1CCCNCCNCCCNCC1`, the Potency result is “inactive”.

Consider `N#Cc1c(NC(=O)c2cccc3ccccc23)sc2c1CCCC2`, for which the Potency result is “inactive”.

On to `COc1cc(C[C@@H](CO)[C@H](CO)Cc2ccc(O)c(OC)c2)ccc1O`, for which the Potency result is “inactive”.

As for `C=C(C)[C@@H]1CC[C@]2(C(=O)O)CC[C@]3(C)[C@H](CC[C@@H]4[C@@]5(C)CC[C@H](O)C(C)(C)[C@@H]5CC[C@]43C)[C@@H]12`, the Potency entry is “inactive”.

For the compound `COc1ccc2cc([S+]([O-])Cc3ncc(C)c(OC)c3C)nc2c1`, the Potency entry was “inactive”.

Consider `CCCCCCCCCCCC(CC1OC(=O)C1CCCCCC)OC(=O)C(CC(C)C)NC=O` (stereo not given), for which the Potency entry is “inactive”.

For the compound `CCCCCCCCCCCCCCCC(=O)OC[C@@H](NC(=O)C(Cl)Cl)[C@H](O)c1ccc([N+](=O)[O-])cc1`, the Potency entry is “inactive”.

For `C=Cc1c(C)c2cc3nc(cc4[nH]c(cc5nc(cc1[nH]2)C(C)=C5CCC(=O)O)c(CCC(=O)OC)c4C)[C@@]1(C)C3=CC=C(C(=O)OC)[C@H]1C(=O)OC`, the Potency result was “inactive”.

Turning to `CC(C)n1cnc2c(NCCc3ccc(O)cc3)nc(-c3csc4ccccc34)nc21`, the Potency result is “inactive”.

For the compound `CC(=O)O[C@H]1C[C@@H]2CC[C@H]3[C@H]4C[C@H]([N+]5(C)CCCCC5)[C@@H](OC(C)=O)[C@@]4(C)CC[C@@H]3[C@@]2(C)C[C@H]1N1CCCCC1`, the Potency entry is “inactive”.

On to `COc1cc(N2CCC(C(N)=O)CC2)ccc1Nc1nc(N)c(Cl)c(Nc2ccccc2S(=O)(=O)C(C)C)n1`, for which the Potency entry is “inactive”.

Regarding `CCC(C(=O)O)C1CCC(C)C(C(C)C(O)C(C)C(=O)C(CC)C2OC3(C=CC(O)[C@@]4(CC[C@](C)(C5CC[C@@](O)(CC)C(C)O5)O4)O3)C(C)CC2C)O1` (stereo not given in full), the Potency entry was “inactive”.

Take `Cc1cnc(NC(=O)Nc2cc(Br)c(C)cc2OC[C@@H]2CNCCO2)cn1`: the Potency entry was “inactive”.

Turning to `CCc1cc(C(C)=NOCc2ccc(C3CCCCC3)c(C(F)(F)F)c2)ccc1CN1CC(C(=O)O)C1`, the Potency result is “inactive”.

Turning to `C=CCNC1=C2C[C@@H](C)C[C@H](OC)[C@@H](O)[C@@H](C)C=C(C)[C@H](OC(N)=O)[C@@H](OC)C=CC=C(C)C(=O)NC(=CC1=O)C2=O`, the Potency entry is “inactive”.

Consider `OC[C@H]1OC(O)C[C@@H](O)[C@H]1O` (stereo not given in full), for which the Potency result was “inactive”.

Take `C[C@@H](Oc1ccc2[nH]nc(C=Cc3cnn(CCO)c3)c2c1)c1c(Cl)cncc1Cl`: the Potency result is “inactive”.

With `CC(C)(O)CC[C@@H](O)[C@](C)(O)[C@H]1CC[C@@]2(O)C3=CC(=O)[C@@H]4C[C@@H](O)[C@@H](O)C[C@]4(C)[C@@H]3CC[C@]12C`, the Potency result was “inactive”.

Take `C[C@H]1O[C@H](O[C@H]2[C@H](O)[C@@H](O)[C@@H](O[C@H]3[C@H](O)[C@@H](O)C(O)O[C@H]3CO)O[C@H]2CO)[C@H](O)[C@@H](O)[C@H]1N[C@H]1C=C(CO)[C@@H](O)[C@H](O)[C@@H]1O` (stereo not given in full): the Potency result was “inactive”.

For `COc1cc2c(cc1O)CCC1C2CC[C@@]2(C)C1CC[C@@H]2O` (stereo not given in full), the Potency result was “inactive”.

Take `O=C(O)C=Cc1ccc(Cn2ccnc2)cc1`: the Potency entry was “inactive”.

As for `CO[C@@H]1[C@@H](O)[C@H](O)[C@@H](n2c3c(Cl)cccc3c3c4c(c5c6cccc(Cl)c6[nH]c5c32)C(=O)NC4=O)O[C@@H]1CO`, the Potency entry was “inactive”.

Take `C=C1C(=O)O[C@H]2[C@@H]1CCC(C)=CCC[C@@]1(C)O[C@@H]21`: the Potency entry was “inactive”.

`CC(C=CC=C(C)C=CC1=C(C)CCCC1(C)C)=CC=CC=C(C)C=CC=C(C)C=CC1=C(C)CCCC1(C)C`: the Potency entry was “inactive”.

Turning to `COc1cc(CCc2cc(NC(=O)c3ccc(N4C[C@@H](C)N[C@@H](C)C4)cc3)n[nH]2)cc(OC)c1`, the Potency result was “inactive”.
